Assay outcomes deposited in PubChem BioAssay by National Center for Advancing Translational Sciences (NCATS).
SNCA viab count = GF-AFC viability counterscreen for inhibitors of alpha-synuclein gene (SNCA) expression; HEK-293-SNCA-luc viability, GF-AFC fluorescence, 24 h; Potency, µM (titrated, usually from 57.1 µM), usual class: cytotoxic; 150,000 tested, 0.12% active; AID 1671193, 2021; also: nearly all actives have a fitted effect of over 30% in size
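HEK-293-SNCA-luc cells (1500/well) plated 24 h, then exposed 24 h to a dilution series; GF-AFC added 30 min at 37C, fluorescence 405/540 nm; normalised to medium-only and DMSO wells, Hill fit.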
hNpr1 antagonist = Natriuretic polypeptide receptor (hNpr1) antagonism - Primary qHTS; Atrial natriuretic peptide receptor 1 (Homo sapiens), P16066; HEK293 hNpr1 GloSensor cGMP, ANP-stimulated luminescence; Potency, µM (doses to about 46.3 µM), hits mostly inhibitors; 76,000 tested, 1.6% active; calls by dose curve; also: nearly all actives have a fitted effect of over 60% in size
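HEK293 cells stably expressing human Npr1 and cGMP GloSensor pGS-40F, loaded 2 h with 2% GloSensor reagent, given compound 30 min at room temperature. Luminescence read before and 20 min after 0.1 nM hNppA.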
3T3 cytotox = Cytotoxic Profiling in NIH 3T3 Cell Line of Diverse Libraries Using Quantitative High-Throughput Screening; NIH 3T3 viability, CellTiter-Glo ATP luminescence, 48-72 h; AID 1345082, 2018; Potency, µM (doses to about 96.7 µM), hits mostly inhibitors; 94,000 tested, 4.3% active; also: nearly all actives have a fitted effect of over 55% in size
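Luminescent ATP readout (CellTiter-Glo, 10 min RT) after 48 or 72 hr compound exposure of NIH 3T3 cells seeded at 400 cells/well in 1536-well format; quantitative HTS.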
Luciferase inh = Firefly luciferase inhibition profiling of diverse chemical library using quantitative high-throughput screening. purified P. pyralis luciferase, luminescence, biochemical. Potency, µM (top dose mostly 115 µM), most hits filed as inhibitors. 76,000 tested, 2.5% active. Luciferin 4-monooxygenase (Photinus pyralis), P08659; also: nearly all actives have a fitted effect of over 65% in size
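Luminescence read by CCD imaging after purified firefly luciferase (10nM final) was added to substrate buffer holding 10uM D-luciferin and 10uM ATP, pH 7.5, pre-dosed with compound.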
HEK293 tox = Cytotoxic Profiling in HEK 293 Cell Line of Diverse Libraries Using Quantitative High-Throughput Screening; HEK 293 viability, ATP luminescence (CellTiter-Glo), 48-72 h; 94,000 tested, 6.6% active; Potency, µM (series often up to 115 µM), most hits filed as inhibitors; AID 1345083, 2018; also: nearly all actives have a fitted effect of over 60% in size
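250 HEK 293 cells/well; compound by pintool; incubated 48 or 72 hr at 37 degree Celsius; CellTiter-Glo added, 10 min RT, luminescence imaged.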
SNCA expr inh = Primary qHTS assay for inhibitors of alpha-synuclein gene (SNCA) expression; HEK-293 SNCA-luciferase knock-in, luminescence, 24 h; Potency, µM (titrated, usually from 57.2 µM), most hits filed as inhibitors; 140,000 tested, 0.17% active; also: nearly all actives have a fitted effect of over 45% in size
Each line names hits and unclear results; the compound was inactive in the other large screens; ! = not confirmed by another sample. In the library only some 7.2% were active in any assay of this set; here they are far more common. Unless noted, calls follow the shape of the dose curve; as a rule, active = well fitted curve in the direction sought with a large enough effect; inconclusive = small, poorly fitted or top-dose-only effect, or another doubt; inactive = no such curve, though single readings can be large; an effect the other way counts as inactive or inconclusive.

Nc1nc(C2CC(N)C2)cc(N2CCCN(Cc3cccs3)CC2)n1 (stereo unspecified)	3T3 cytotox inconclusive, HEK293 tox 45µM, SNCA expr inh inconclusive
CC1=CC2/C=C(\C)CCC(O)C/C=C/C(=O)OC23C(=O)NC(CC(C)C)C3C1C (stereo unspecified)	none (no result: hNpr1 antagonist, 3T3 cytotox, Luciferase inh, HEK293 tox, SNCA expr inh)
Cc1cc(C)c(CNC(=O)c2cc(-c3ccccc3C)cc3ncn(C)c23)c(=O)[nH]1	3T3 cytotox inconclusive, HEK293 tox 112µM
CCN1c2cc(C(=O)NCc3ccc(OC)c(OC)c3)ccc2C(=O)N2CCCCCC21 (stereo unspecified)	3T3 cytotox inconclusive, HEK293 tox 45µM
CNC(=O)[C@@H](c1ccc(OC)cc1)N1CCC[C@H]1C(=O)NCC1CCCCC1	3T3 cytotox 100µM, HEK293 tox inconclusive
CC(NC(=O)C1CCN(c2cc(C(F)(F)F)ncn2)CC1)c1ccccc1 (stereo unspecified)	3T3 cytotox inconclusive
O=C(NCc1ccc(F)cc1)c1cc2n(n1)CC(c1ccc3c(c1)OCO3)OC2 (stereo unspecified)	3T3 cytotox inconclusive, HEK293 tox inconclusive
COc1cccc(CNC(=O)C2CCCN(c3nccc(Nc4ccccc4OC)n3)C2)c1 (stereo unspecified)	3T3 cytotox 32µM, HEK293 tox inconclusive (no result: hNpr1 antagonist, Luciferase inh)
Fc1ccc(-c2ccc3ncc(Nc4ccncc4)n3n2)cc1	3T3 cytotox inconclusive, HEK293 tox 100µM
CN(Cc1ccc(F)cc1)C(=O)C(C)(C)C	none
Cc1ccccc1C(=O)N1CCN(Cc2ccccc2-c2ccccc2F)CC1	3T3 cytotox inconclusive, HEK293 tox inconclusive (no result: hNpr1 antagonist, Luciferase inh)
N#Cc1ccc(C(=O)N[C@@H]2CN(Cc3ccccc3)C[C@H]2CO)cc1	3T3 cytotox 14µM, HEK293 tox inconclusive, SNCA expr inh inconclusive
COc1ccc(CNC(=O)C2CCCCN2Cc2ccc(-c3ccsc3)cc2)cc1OC (stereo unspecified)	3T3 cytotox inconclusive, HEK293 tox 40µM (no result: hNpr1 antagonist, Luciferase inh)
Cc1cccc(CN2CCCC(O)(CNCc3ncccc3C)C2=O)c1 (stereo unspecified)	3T3 cytotox 14.1µM, HEK293 tox inconclusive
COc1ccc(-c2noc(CC3CCN(C(=O)C4CC4)CC3)n2)cc1	hNpr1 antagonist inconclusive, 3T3 cytotox inconclusive, HEK293 tox inconclusive
COc1ccc(-c2noc(-c3nc(Cc4ccccc4)no3)n2)cc1OC	3T3 cytotox inconclusive, HEK293 tox inconclusive
CCOc1ccccc1CN1CCC2(CCN(C(=O)c3ccccc3C)CC2)Oc2ccccc21	3T3 cytotox inconclusive, HEK293 tox inconclusive, SNCA expr inh inconclusive
COc1ccc(CCNC(=O)Cn2ccn3nc4c(c3c2=O)CCCCC4)cc1OC	SNCA viab count inconclusive, 3T3 cytotox inconclusive, HEK293 tox inconclusive, SNCA expr inh inconclusive
O[C@@H]1C[C@@H](c2nc(-c3ccc4c(c3)OCO4)no2)N(Cc2ccc(C(F)(F)F)cc2)C1	3T3 cytotox inconclusive, HEK293 tox inconclusive
COc1ccc(OCc2nc(C3CN(C(=O)Cc4c[nH]c5ccccc45)C3)no2)cc1	hNpr1 antagonist inconclusive, 3T3 cytotox inconclusive, HEK293 tox 45µM
O=C(COc1ccccc1)N1C[C@@H]2C[C@H](C1)c1ccc(-c3cccc(C(F)(F)F)c3)c(=O)n1C2	3T3 cytotox inconclusive
Cc1noc2c(-c3cccnc3NC3CCC(O)CC3)cc(-c3ccccc3)nc12 (stereo unspecified)	3T3 cytotox inconclusive, HEK293 tox inconclusive
Cc1ccc(C(=O)N2CCC3(CC2)N=C(c2cccc(Br)c2)NO3)cc1	hNpr1 antagonist inconclusive, 3T3 cytotox 16µM, HEK293 tox inconclusive
CCc1ccc(NC(=O)c2ccc3c(c2)N(C)C2CCCCN2C3=O)cc1 (stereo unspecified)	3T3 cytotox inconclusive, Luciferase inh 14µM, HEK293 tox inconclusive
COc1cccc(Nc2ncc3c(n2)C(C)(C(=O)NCCCn2ccnc2)CC3)c1 (stereo unspecified)	3T3 cytotox 25µM, HEK293 tox inconclusive
CCN(CC)C(=O)CCc1c(C)nn(-c2ccccc2)c1Oc1ccc(F)cc1F	3T3 cytotox inconclusive, HEK293 tox inconclusive
CN1c2cc(C(=O)Nc3ccc(Oc4ccccc4)cc3)ccc2C(=O)N2CCCCC21 (stereo unspecified)	hNpr1 antagonist inconclusive, 3T3 cytotox inconclusive, Luciferase inh 50µM, HEK293 tox inconclusive, SNCA expr inh inconclusive
Cn1ncc2c(-c3ccc(Cl)cc3Cl)cc(C(=O)N3CCN(c4ncccn4)CC3)nc21	3T3 cytotox 45µM, HEK293 tox 32µM (no result: hNpr1 antagonist, Luciferase inh)
O=C(C[C@@H]1C[C@H]2O[C@H](CNC3CCNCC3)[C@@H](O)[C@H]2O1)N1CCOCC1	none
COc1ccc2c(c1)C(C[C@H]1CN(C(=O)C3CC3)CC[C@H]1CC(=O)O)=NCC2	none
O=C(O)CCC(=O)N1Cc2ccccc2CC2(CCCN2Cc2ccccc2)C1 (stereo unspecified)	none (no result: hNpr1 antagonist, Luciferase inh)
CC1=C[C@@H](CNC2CCOCC2)[C@H](C(C)C)C[C@H]1Cc1nc2ccccc2n1C	SNCA viab count inconclusive, 3T3 cytotox inconclusive, HEK293 tox inconclusive
CC(C)C[C@@H]1N[C@H](C(=O)NCc2ccccc2)Cc2cn(Cc3ccncc3)c3cccc1c23	3T3 cytotox inconclusive, HEK293 tox inconclusive
C[C@@H]1O[C@@H](O[C@@H]2[C@@H](O)[C@H](O[C@@H]3[C@@H](O)[C@@H](O)[C@H](O[C@H]4[C@H](OC(=O)[C@]56CCC(C)(C)C[C@H]5C5=CCC7[C@@]8(C)C[C@H](O)[C@H](O[C@@H]9O[C@H](C(=O)O)[C@@H](O)[C@H](O)[C@H]9O)[C@@](C)(CO)C8[C@H](O)C[C@@]7(C)[C@]5(C)CC6)OC[C@H](O)[C@@H]4O)O[C@H]3C)OC[C@H]2O)[C@H](O)[C@H](O)[C@H]1O (stereo partly specified)	none (no result: hNpr1 antagonist, 3T3 cytotox, Luciferase inh, HEK293 tox, SNCA expr inh)
O=C(NCc1ccccc1)c1ccc2c(c1)OCCN(C1CCC1)C2	HEK293 tox inconclusive
c1cc(-c2cnn3cc(-c4ccc(N5CCNCC5)cc4)cnc23)c2cccnc2c1	SNCA viab count 23.8µM (no result: hNpr1 antagonist, 3T3 cytotox, Luciferase inh, HEK293 tox, SNCA expr inh)
Cn1ncc2c(C(=O)NCc3ccc(Cl)cc3)cc(-c3ccsc3)nc21	3T3 cytotox 32µM, HEK293 tox 35µM (no result: hNpr1 antagonist, Luciferase inh)
COc1ccc(NC(=O)C2(C)CN(C)Cc3ccc(NCc4ccccc4)nc32)cn1 (stereo unspecified)	SNCA viab count inconclusive, 3T3 cytotox 79.4µM, HEK293 tox 79.4µM, SNCA expr inh inconclusive
CN(C(=O)c1cc(-c2cc(Cl)cc(Cl)c2)nc2c1cnn2C)c1ccccc1	3T3 cytotox inconclusive, HEK293 tox 40µM (no result: SNCA viab count, hNpr1 antagonist, Luciferase inh, SNCA expr inh)
O=C(NC[C@H]1O[C@@H]2C[C@@H](CC(=O)N3CCOCC3)O[C@@H]2[C@@H]1O)NC1CCCCC1	none
Cc1noc(C)c1[S+](=O)([O-])NC1CCN(Cc2cccc(-c3cccs3)c2)CC1	3T3 cytotox 40µM!, HEK293 tox 22µM! (no result: hNpr1 antagonist, Luciferase inh)
CN1CCCC1c1nc(C2CN(C(=O)c3cccn3C)C2)no1 (stereo unspecified)	SNCA expr inh inconclusive
